Assay outcomes (PubChem)
DT40 TDP1 no CPT – qHTS for Inhibitors of human tyrosyl-DNA phosphodiesterase 1 (TDP1): qHTS in cells in absence of CPT | DT40 Tdp1-/- hTDP1 cells, no CPT, ATP luminescence, 48 h | Potency, µM (doses to about 46.2 µM), hits mostly inhibitors | 420,000 tested, 15% active; further: nearly all actives have a fitted effect of over 55% in size
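Camptothecin absent (DMSO only). Human TDP1-complemented DT40 knockout cells, 400 cells/well, 37 °C for minimum 48 hr; ATP measured via CellTiter-Glo, 30 min dark incubation, luminescence.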
DT40 TDP1 CPT – DT40-hTDP1 cell growth loss with CPT. chicken DT40 Tdp1-/-;hTDP1 cells + 20 nM CPT, ATP luminescence, 48 h. Potency, µM (series often up to 46.2 µM), usual class: inhibitors. 420,000 tested, 12% active; further: nearly all actives have a fitted effect of over 55% in size
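Chicken DT40 Tdp1-/- cells complemented with human TDP1, 400 cells/well, exposed to compounds plus 20 nM camptothecin for at least 48 h at 37 C; viability read as ATP content by CellTiter-Glo luminescence.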
RORgamma inh – blocks mouse ROR gamma transcriptional activity. P51450. Drosophila S2 Gal4-RORgamma UAS-luciferase reporter, 20 h. Potency, µM (titrated, usually from 53.6 µM), usual class: inhibitors. 310,000 tested, 5.4% active; further: nearly all actives have a fitted effect of over 60% in size
Target sequence (P51450 whole entry, looked up, the tested form may be a part): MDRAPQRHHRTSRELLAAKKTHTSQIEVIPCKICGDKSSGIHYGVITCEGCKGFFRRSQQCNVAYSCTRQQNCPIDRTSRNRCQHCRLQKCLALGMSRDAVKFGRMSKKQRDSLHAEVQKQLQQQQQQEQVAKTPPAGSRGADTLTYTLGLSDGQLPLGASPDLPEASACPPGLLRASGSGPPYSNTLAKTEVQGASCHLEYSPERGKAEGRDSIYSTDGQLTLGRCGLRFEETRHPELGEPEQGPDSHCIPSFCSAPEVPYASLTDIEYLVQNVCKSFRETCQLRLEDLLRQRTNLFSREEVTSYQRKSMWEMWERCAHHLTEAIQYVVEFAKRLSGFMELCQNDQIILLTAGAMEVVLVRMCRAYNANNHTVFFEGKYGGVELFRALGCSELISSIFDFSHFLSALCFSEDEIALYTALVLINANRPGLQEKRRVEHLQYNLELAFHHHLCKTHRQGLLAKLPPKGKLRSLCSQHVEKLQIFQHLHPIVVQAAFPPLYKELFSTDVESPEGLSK
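Compounds are pin-transferred onto Drosophila Schneider cells expressing a copper-inducible Gal4–ROR gamma transactivation domain fusion. After 1 hr, copper sulfate is added to 700 uM final; luciferase is read 20 hr later.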
VP16 counter – counter-screen for ROR gamma inhibitors: Gal4-VP16 reporter. Drosophila S2 Gal4-VP16 UAS-luciferase, luminescence, 20 h. Potency, µM (top dose mostly 53.6 µM), actives largely listed as inhibitors. 310,000 tested, 3.5% active;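 further: Gal4-VP16 expression switched on by copper sulfate through the metallothionein promoter; nearly all actives have a fitted effect of over 50% in size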
ELG1 repair inh – blocks ELG1-dependent DNA repair in HEK293T cells; HEK293T ELG1-luciferase reporter, luminescence, 16 h; DNA damage induced by 5-fluorouridine; Potency, µM (top dose mostly 46.1 µM), actives largely listed as inhibitors; 330,000 tested, 2.3% active; AID 504467; further: nearly all actives have a fitted effect of over 55% in size
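Overnight (16 hr) co-exposure of 2,000 cells/well to 5-fluorouridine and compound at 37 °C preceded detection. Luciferase was quantified via ONE-Glo luminescence; loss of signal denotes inhibition.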
IL1B secr inh – inhibitors of inflammasome signaling (IL-1 beta secretion); THP-1 LPS/ATP IL-1B secretion, AlphaLISA, 16 h; active compounds read low; activity change, % at 57.5 µM; 360,000 tested, 4.7% active; in the data active means activity change below about -50%; inconclusive means mostly about -30% to -49%
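Secreted IL-1B measured by AlphaLISA bead assay after 16 h compound exposure of THP-1 cells; compounds (final up to 57.5 uM) added 1 h before LPS (250 ng/mL) and ATP (1.25 mM) stimulation; lower signal means less secretion.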
Numbers stand for hits; . = inactive; ? = inconclusive; / = no result given; ! = a repeat was not active; [ ] = another dose, or the depositor's remark. The list is not random: actives were taken first. Their share in the collection is about 21%. Unless noted, the call rests on the fitted dose curve; in most records, active means well fitted curve in the direction sought with a large enough effect; inconclusive means small, poorly fitted or top-dose-only effect, or another doubt; inactive means no such curve, though single readings can be large; an effect the other way counts as inactive or inconclusive.

SMILES	DT40 TDP1 no CPT	DT40 TDP1 CPT	RORgamma inh	VP16 counter	ELG1 repair inh	IL1B secr inh
O=C1Nc2ccccc2C1=Nc1cccc(Cl)c1	.	.	.	.	.	.
COc1ccc(N2CCN(C(=O)CSc3nnc(-c4cc5ccccc5cc4O)n3C)CC2)cc1	18.4µM	23.1µM	?	?	11.2µM	.
O=C(NC(=S)NCC1CCCO1)c1ccccc1 (stereo not drawn)	.	.	?	?	?	.
CC(C)Cn1c(N)c(C(=O)COC(=O)C2CCCCC2)c(=O)n(C)c1=O	18.4µM	16.4µM	?	.	?	.
CC(C)c1ccc(C2(C)NC(=O)N(C(C)C(=O)Nc3ccc(N4CCOCC4)cc3)C2=O)cc1 (stereo not drawn)	26µM	15µM	/	/	.	.
CCCCN(CCCC)S(=O)(=O)c1ccc(NC(=O)c2c(-c3ccccc3)noc2C)cc1	29µM	21µM	/	/	/	/
CCCCC/C=C\C/C=C\C[C@H](O)/C=C/C=C\CCCC(=O)O	/	/	.	.	/	/
CC(=O)Nc1ccc(NC(=O)C2CCN(C(=O)c3cccs3)CC2)cc1	.	23.1µM	.	.	.	?
CN(C)c1nc(OCCNC(=O)COc2ccc(Cl)cc2Cl)nc(N2CCOCC2)n1	13µM	15µM	.	.	?	.
CCN(CC)c1nc(NN)nc(Nc2ccc(C)c(Cl)c2)n1	?	?	/	/	/	-76
CC(=O)c1ccc(S(=O)(=O)NCCC(=O)NC(C)c2ccncc2)cc1 (stereo not drawn)	.	.	/	/	.	.
O=C(NCc1cccs1)c1ccc(Cn2c(SCc3ccccc3)nc3cccnc32)cc1	26µM	?	/	/	/	/
O=C(Cc1cccs1)N(Cc1ccco1)C1(C(=O)NC2CCCCC2)CCCCC1	18µM	15µM	.	.	?	?
Cc1cc(C)c2nc(NC(=O)c3ccc(S(=O)(=O)N4CCc5ccccc54)cc3)sc2c1	.	.	/	/	/	/
CCc1ccc2c(F)cccc2n1	.	.	/	/	/	.
CCOC(=O)N1CCC(NC(=O)c2ccc(CO)c(C(=O)NC3CCN(C(=O)OCC)CC3)c2)CC1	.	.	.	.	.	.
COC(=O)c1nnn(-c2nonc2N)c1COc1ccc(C=O)cc1OC	9.2µM	15µM	.	.	.	.
Cc1onc(-c2ccccc2Cl)c1C(=O)NC(=S)Nc1ccccc1C(N)=O	?	26µM	?	.	.	.
N#C/C(=C\c1c(Cl)cccc1Cl)c1nn(-c2ccccc2)c(-n2cccc2)c1C#N	20.6µM	25.9µM	.	.	?	.
C[C@H](NC(=O)c1nc[nH]c1C(=O)N(C)Cc1ccccc1)C(=O)OC(C)(C)C	?	.	/	/	.	.
COc1ccccc1N1CCN(C(=O)c2cnc(N3CCOCC3)c3ccccc23)CC1	16.4µM	?	/	/	/	/
COc1cc(/C=N/NC(=O)CC23CC4CC(CC(C4)C2)C3)cc(Br)c1OCC(=O)N(C)C	18.4µM	20.6µM	.	?	?	.
COc1ccc(NC(=O)CS(=O)c2cccc(Cl)c2)cc1 (stereo not drawn)	.	.	.	.	.	.
CC1ON=C(c2ccc(F)cc2)NC1=O (stereo not drawn)	.	.	/	/	/	.
Cc1ccccc1NC(=O)CN1CCC(n2nnc3ccccc32)CC1	.	.	.	.	?	.
SMILES	DT40 TDP1 no CPT	DT40 TDP1 CPT	RORgamma inh	VP16 counter	ELG1 repair inh	IL1B secr inh
CCOC(=O)c1ccc(N2CCN(c3cccc(Cl)c3)CC2)c(NC(=O)Nc2ccc(OC)cc2OC)c1	.	.	/	/	/	/
COc1cc(F)ccc1S(=O)(=O)NCc1cccnc1	.	.	.[1.91 µM]	.	.	.
CC1ON=C(c2cccc3ccccc23)N(C)C1=O (stereo not drawn)	.	.	/	/	/	.
CCOC(=O)C1(CC2CC2)CCN(Cc2ccc(O)c(Cl)c2)CC1	/	/	.	.	.	/
CCCc1nc(C)cc(N2CCN(c3ccccc3)CC2)n1	20.6µM	29.1µM	.	.	.	.
N#Cc1cccc(NC(=O)N2CC[C@@]3(CCCN(C(=O)c4ccco4)C3)C2)c1	.	.	.	.	/	/
Cc1cc(C)n(CCN(C)Cc2nc(Cc3ccccc3F)no2)n1	.	.	11.2µM	?	?	.
Nc1n[nH]c(N)c1N=Nc1cccc(F)c1	.	?	.	.	.	-78
O=c1[nH]c(C2CCCN(S(=O)(=O)c3ccccc3F)C2)nc2c1nnn2Cc1ccccc1Cl (stereo not drawn)	?	?	?	?	.	.
O=C1C(=NO)C(c2ccccc2)Oc2ccccc21 (stereo not drawn)	.	.	/	/	/	-90
CCc1nn(C(CC)C(=O)NCCCN2CC(C)CC(C)C2)c(=O)c2cc3oc(C)cc3n12 (stereo not drawn)	?	16.4µM	.	.	.	.
CC(=O)N(C)N1c2ccccc2CCc2ccccc21	14.6µM	?	.	.	.	.
OC(c1ccc(Cl)c(F)c1)c1ncc(-c2cccc(C(F)(F)F)c2)[nH]1 (stereo not drawn)	23µM	?	/	/	/	.
Cc1cccc(C)c1NC(=O)CN1CCN(C(=O)c2ccc(OCc3cn4ccccc4n3)cc2)CC1	?	.	/	/	?	.
O=C(CCNC(=O)N1CC(=O)Nc2ccccc21)NCc1cccc(C(F)(F)F)c1	.	.	/	/	/	.
COCCNC(=O)C1(C)CCN(C(=O)c2cc(-c3ccccc3)cs2)C1 (stereo not drawn)	.	.	/	/	/	.
CC(C(=O)NC(C)(C)C)N(Cc1cccs1)C(=O)CCN1CCc2ccccc21 (stereo not drawn)	?	23.1µM	.	.[10 µM]	?	.
Cc1cccc(OCC(=O)Nc2ccc(Cl)c(-c3nc4ncccc4o3)c2)c1C	16.4µM	18.4µM	/	/	/	/
O=C(CSC1=NNC(c2ccccn2)S1)Nc1ccc(C(F)(F)F)cc1 (stereo not drawn)	3.7µM	4.1µM	3.2µM	5µM	.	.
CCOC(=O)c1c(-c2ccccc2)nc2cc(C)ccn12	?	?	12.6µM	.	?	.
Cc1ccc(N2CC(C(=O)NCCS(=O)(=O)N3CCN(c4ccccc4F)CC3)CC2=O)cc1 (stereo not drawn)	?	15µM!	.	.	.	.
Cc1ccc2[nH]c(CSc3nnc(NC(=O)c4ccccc4C)s3)cc(=O)c2c1	5.8µM	7.31µM	/	/	/	/
